Assay outcomes (PubChem)
An excerpt weighted towards active compounds, which were near 2.7% of everything screened.
PAFAH1B2 FP inh: PAFAH1B2 enzyme inhibitors, primary screen, biochemical, fluorescence polarization, human; recombinant PAFAH1B2, FP-rhodamine activity probe; inhibition, % at 3.39 µM; 340,000 tested, 1.2% active; AID 492953, 2010;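 active = inhibition above the mean of all tested compounds plus 3 SD, cut at about 24% in these data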;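 note: 0% = enzyme with DMSO and 100% = wells lacking PAFAH1B2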
Target sequence (P68402 whole entry, looked up): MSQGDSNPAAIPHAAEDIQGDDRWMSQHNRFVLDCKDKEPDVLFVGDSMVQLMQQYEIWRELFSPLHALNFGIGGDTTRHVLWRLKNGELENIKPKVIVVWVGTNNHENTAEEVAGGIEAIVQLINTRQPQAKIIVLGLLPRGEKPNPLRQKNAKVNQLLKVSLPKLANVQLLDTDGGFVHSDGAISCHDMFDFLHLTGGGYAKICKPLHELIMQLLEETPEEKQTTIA
TCR-CD3 inh: inhibitors of human TCR-CD3 interaction, primary screen, biochemical, fluorescence, TAMRA-labeled TCR probe; AID 651800, 2012; 360,000 tested, 0.37% active; inhibition, % at 9.4 µM; in the data active = inhibition above about 19%;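 note: recombinant mutant TCR 2C K166C tagged with TAMRA read by polarization; 0% = receptor in buffer alone and 100% = receptor with positive control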
PAFAH2 FP inh: PAFAH2 enzyme inhibitors, primary screen, biochemical, fluorescence polarization, human; Platelet-activating factor acetylhydrolase 2, cytoplasmic (Homo sapiens), Q99487; recombinant PAFAH2, FP-rhodamine activity probe; inhibition, % at 3.39 µM; 340,000 tested, 0.99% active; AID 492956, 2010;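 active = inhibition above the mean over all tested compounds plus 3 SD, cut at about 30% in these data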;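 note: inhibitors block probe labeling of enzyme so polarization drops; 0% = enzyme with DMSO and 100% = wells lacking PAFAH2 protein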
pPAFAH FP inh: pPAFAH enzyme inhibitors, primary screen, biochemical, fluorescence polarization, human. recombinant pPAFAH, FP-rhodamine probe fluorescence polarization. AID 463082, 2010. inhibition, % at 3.39 µM. 330,000 tested, 1.5% active. Platelet-activating factor acetylhydrolase (Homo sapiens), Q13093;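 active = inhibition above the mean inhibition across the screen plus 3 SD, cut at about 25% in these data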;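 note: inhibitors block binding of the rhodamine activity-based probe so polarization drops; 0% = enzyme with DMSO and 100% = wells lacking pPAFAH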
Target sequence (Q13093 whole entry, looked up): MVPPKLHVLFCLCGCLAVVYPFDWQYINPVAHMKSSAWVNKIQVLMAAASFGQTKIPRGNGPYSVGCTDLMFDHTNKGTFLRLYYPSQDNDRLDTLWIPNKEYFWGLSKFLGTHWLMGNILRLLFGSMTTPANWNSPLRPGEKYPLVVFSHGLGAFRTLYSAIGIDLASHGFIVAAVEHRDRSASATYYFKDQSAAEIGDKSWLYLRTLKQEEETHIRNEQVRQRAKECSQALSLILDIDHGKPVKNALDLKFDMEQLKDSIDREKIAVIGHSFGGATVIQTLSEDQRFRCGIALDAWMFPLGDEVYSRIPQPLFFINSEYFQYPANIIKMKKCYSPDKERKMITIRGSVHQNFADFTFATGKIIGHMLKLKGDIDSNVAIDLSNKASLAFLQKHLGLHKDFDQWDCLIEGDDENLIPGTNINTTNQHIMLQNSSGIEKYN
PAFAH1B3 FP inh: PAFAH1B3 enzyme inhibitors, primary screen, biochemical, fluorescence polarization, human | Platelet-activating factor acetylhydrolase IB subunit alpha1 (Homo sapiens), Q15102 | recombinant PAFAH1B3, FP-rhodamine probe | inhibition, % at 3.39 µM | 340,000 tested, 0.28% active | AID 492972, 2010;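 active = inhibition above the screen-wide average of all tested compounds plus 3 SD, cut at about 25% in these data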;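 note: 0% = enzyme with DMSO only and 100% = wells lacking PAFAH1B3 protein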
pPAFAH FP conf: pPAFAH (PLA2G7) enzyme inhibitors, confirmation, biochemical, fluorescence polarization, human | shares compounds with pPAFAH FP inh | recombinant pPAFAH, FP-Rh probe fluorescence polarization | inhibition, % at 3.39 µM | 2,300 tested, 72% active | AID 463230, 2010;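 active = mean inhibition of the triplicate above the hit cutoff set for the earlier primary screen, cut at about 25% in these data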;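 note: 0% = enzyme with DMSO and 100% = wells lacking pPAFAH enzyme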
* = called active by the depositor; / = no result shown.

SMILES | PAFAH1B2 FP inh | TCR-CD3 inh | PAFAH2 FP inh | pPAFAH FP inh | PAFAH1B3 FP inh | pPAFAH FP conf
CCC(C)c1ccccc1NC(=O)COC(=O)c1ccc2[nH]c3c(c2c1)CCCC3 (stereo not given) | 6.0 | 4.2 | 71.2* | 38.5* | 7.7 | 29.1*
Cn1c(=N)n(CC(=O)c2ccc(Br)cc2)c2ccccc21 | 1.7 | -6.6 | 0.7 | 34.5* | -6.5 | 5.6
Cc1[nH]n(-c2nc(-c3ccccc3F)cc(=O)[nH]2)c(=O)c1CCO | 2.3 | -5.5 | 2.6 | 40.5* | -2.6 | 6.2
CCOc1ccc(C(=O)N/N=C/c2ccc(-c3ccc(S(=O)(=O)Nc4ncccn4)cc3)o2)cc1 | 3.0 | 9.2 | 7.9 | 10.6 | -6.7 | /
Cc1ccc(-n2c(CCC(=O)O)ccc2-c2cccs2)cc1 | 7.5 | -5.4 | 6.6 | 50.6* | 3.0 | 12.8
COc1ccc2c(c1)[C@H]1[C@H](CO2)[C@H](c2ccccc2)[C@]2(C)C(=O)N[C@@H](C)C(=O)N12 | / | / | / | 5.1 | / | /
CC(C)=CCC/C(C)=C/CNC(=O)C[C@H]1C[C@H](C(=O)N2CCCCC2)[C@@]2(C)c3[nH]c4cc(-c5ccco5)ccc4c3CCN2C1=O | 1.5 | 4.8 | 8.4 | 41.4* | 5.2 | 23.5
CSc1ncccc1C(=O)OCC(=O)NC1CCCC1 | 3.6 | -2.9 | 14.6 | 1.0 | -2.9 | /
S=c1[nH]nc(-c2cccnc2)n1/N=C/C=C/c1ccco1 | 1.2 | 0.8 | 4.6 | 19.2 | 11.2 | /
O=C(Nc1cccc(Cl)c1)Nc1nnc(-c2ccncc2)s1 | 6.8 | 8.3 | 8.5 | 41.8* | -4.4 | 34.6*
COCc1cc(=O)n2[nH]c(-c3ccsc3-n3c(C)ccc3C)cc2n1 | 8.0 | -5.6 | 54.4* | 46.4* | 15.6 | 18.5
C=CCn1c(SCC(=O)c2ccc(O)c(O)c2)nnc1-c1cccnc1 | 4.0 | 17.6 | 23.9 | 50.3* | 7.5 | 18.8
CSc1ccc(CN2CCN(Cc3ccccc3)C(CCO)C2)cc1 (stereo not given) | -1.8 | -0.6 | -1.8 | 7.8 | -2.2 | /
CC1OC2(C)OC(=N)C1(C#N)C(C#N)(C#N)C2c1ccccc1 (stereo not given) | 13.3 | 9.3 | 17.7 | 5.9 | 11.6 | /
Cc1ccc(/C=C2\SC(=S)N(CCCC(=O)Nc3ccc(O)cc3)C2=O)cc1 | 2.3 | 4.0 | -4.8 | 1.0 | 2.2 | /
CC(=O)Nc1ccc(NC(=O)Nc2cccc(Cl)c2)cc1 | 0.1 | -6.8 | 1.3 | 7.4 | -4.0 | /
CCCCNC(=O)c1sc(=S)n2c1[nH]c(=O)c1ccc(C(=O)NCCc3ccc(OC)c(OC)c3)cc12 | 19.9 | / | 11.6 | 39.8* | 18.3 | 42.3*
Cc1cc(=O)n2[nH]c(-c3ccsc3-n3c(C)ccc3C)cc2n1 | 8.9 | 15.7 | 39.7* | 42.2* | 10.3 | 10.7
Cc1cc(C(=O)OCC(=O)N2CC(=O)Nc3ccccc32)c(C)n1-c1ccc(F)cc1 | -1.6 | 0.3 | 1.7 | 37.3* | 0.1 | 30.3*
COC(=O)C1=C(C)N(C)C(=NCc2ccc(OC)cc2)NC1c1ccccc1 (stereo not given) | / | -9.2 | / | / | / | /
CCCc1ccc(C(C)NC(=S)NCc2ccc(F)cc2)cc1 (stereo not given) | 14.8 | 7.3 | -7.1 | 4.4 | 5.4 | /
Cc1cccc(N=C2NC(=O)/C(=C/C=C/c3ccco3)S2)c1 | 9.6 | -10.6 | 32.1* | 49.6* | 27.0* | 24.6*
Cc1cc(SCc2ccc(Cl)cc2Cl)nc(=O)[nH]1 | 3.5 | 4.5 | 12.8 | 13.6 | -2.7 | /
COc1ccc(/C=C2\SC(=O)N(CC(=O)Nc3ccccc3O)C2=O)cc1OC | 2.4 | 7.0 | -8.5 | / | 1.0 | /
CCN(CC)c1nc(N)c2c(N)n(-c3ccccc3C)c(=S)c(C#N)c2c1C#N | 25.4* | 1.1 | 43.5* | 46.5* | 12.5 | 30.7*
SMILES | PAFAH1B2 FP inh | TCR-CD3 inh | PAFAH2 FP inh | pPAFAH FP inh | PAFAH1B3 FP inh | pPAFAH FP conf
CC(C)N(Cc1ccccc1)C(=O)COC(=O)c1ccc(O)cc1 | 2.2 | -5.7 | 4.0 | 2.2 | 0.4 | /
O=C(OCC(=O)c1ccc[nH]1)c1ccc([N+](=O)[O-])cc1 | 0.5 | 2.0 | 6.3 | 7.6 | 5.5 | /
O=S(=O)(c1ccc(N2CCOCC2)cc1)N1CCOCC1 | 5.6 | -2.4 | 5.7 | 3.5 | 3.5 | /
Cc1csc(N/N=C/c2ccc(O)c([N+](=O)[O-])c2)n1 | 11.7 | 13.4 | 25.9 | 39.8* | 25.9* | 11.1
O=C(CCO)c1ccc(O)cc1 | 7.2 | 26.8* | 14.4 | 36.9* | 11.3 | 17.2
CCOc1c(Br)cc(C(=O)OCC(=O)N2CCc3ccccc3C2)cc1OC | 5.4 | -9.0 | 12.7 | 6.0 | 8.0 | /
COc1cc(C(=S)N2CCN(c3ccccc3Cl)CC2)cc(O)c1O | -4.3 | 16.1 | 8.1 | 41.6* | 0.9 | 63.7*
CC(=O)OCCNc1cc(SCc2ccco2)c2nonc2c1[N+](=O)[O-] | -2.8 | / | 11.4 | 57.8* | 7.5 | 6.5
O=[N+]([O-])c1ccc(NN=Cc2cccc3ccccc23)cc1 | 2.8 | 7.8 | 7.0 | / | 2.5 | /
O=C1NC(=S)S/C1=C\c1ccc(SCc2ccco2)o1 | 19.9 | / | 15.9 | 68.7* | 5.0 | 55.0*
CCCCN(C(=O)c1cccc(N2C(=O)c3ccccc3C2=O)c1)c1c(N)n(CC(C)C)c(=O)[nH]c1=O | -0.1 | -0.4 | -0.5 | -4.0 | 14.5 | /
CS(=O)(=O)c1nc(-c2ccc(F)cc2)cc(C(F)(F)F)n1 | -3.9 | -2.6 | -12.7 | / | -5.3 | /
Cc1ccc(OCCC(=O)O)cc1 | -2.0 | 1.7 | -2.2 | 1.8 | 11.4 | /
COc1ccc(C(=O)NC2CCN(CC(=O)N3CCCCC3)CC2)cc1 | 0.2 | 2.6 | -4.1 | 0.2 | 7.8 | /
Cc1[nH]n(C(N)=S)c(=O)c1N=Nc1ccccc1C(F)(F)F | 4.0 | -6.4 | 13.6 | 13.2 | 5.0 | /
Cc1cc(=O)[nH]c(N/N=C/C2=C(N3CCOCC3)C(=C\c3ccc(Cl)cc3)/CC2)n1 | -1.2 | 7.0 | 7.7 | 53.9* | 6.9 | 46.5*
COc1cc(OC)cc(C(=O)Nc2cccc3cccnc23)c1 | 1.2 | -9.1 | 0.9 | -0.6 | 6.5 | /
